Most compounds without a hit are left out; they make up all but 1.1% or so of the library.
Mtb BioA inh = BioA (M. tuberculosis) enzyme inhibition. purified M. tuberculosis BioA enzyme, plate reader. inhibition, % at 9.99 µM. 360,000 tested, 0.096% active; in the data active = inhibition above about 40%; inconclusive = no clear call, values can overlap the other calls
Y pestis TopoI = blocks Yersinia pestis topoisomerase I activity; Y. pestis Topo-I cleavage product accumulation, plate reader; activity, % at 10 µM; 360,000 tested, 0.064% active; in the data active = activity above about 50%, passing the limit was not always enough; inconclusive = no clear call, values can overlap the other calls
RecA intein inh = inhibitors of M. tuberculosis RecA intein splicing; AID 2221; cell-free RecA intein splicing, fluorescence; inhibition, % (concentration not given with the values); P9WHJ3; 290,000 tested, 0.75% active; in the data active = inhibition above about 30%; inconclusive = no clear call, values can overlap the other calls
Target sequence (P9WHJ3 whole entry, looked up): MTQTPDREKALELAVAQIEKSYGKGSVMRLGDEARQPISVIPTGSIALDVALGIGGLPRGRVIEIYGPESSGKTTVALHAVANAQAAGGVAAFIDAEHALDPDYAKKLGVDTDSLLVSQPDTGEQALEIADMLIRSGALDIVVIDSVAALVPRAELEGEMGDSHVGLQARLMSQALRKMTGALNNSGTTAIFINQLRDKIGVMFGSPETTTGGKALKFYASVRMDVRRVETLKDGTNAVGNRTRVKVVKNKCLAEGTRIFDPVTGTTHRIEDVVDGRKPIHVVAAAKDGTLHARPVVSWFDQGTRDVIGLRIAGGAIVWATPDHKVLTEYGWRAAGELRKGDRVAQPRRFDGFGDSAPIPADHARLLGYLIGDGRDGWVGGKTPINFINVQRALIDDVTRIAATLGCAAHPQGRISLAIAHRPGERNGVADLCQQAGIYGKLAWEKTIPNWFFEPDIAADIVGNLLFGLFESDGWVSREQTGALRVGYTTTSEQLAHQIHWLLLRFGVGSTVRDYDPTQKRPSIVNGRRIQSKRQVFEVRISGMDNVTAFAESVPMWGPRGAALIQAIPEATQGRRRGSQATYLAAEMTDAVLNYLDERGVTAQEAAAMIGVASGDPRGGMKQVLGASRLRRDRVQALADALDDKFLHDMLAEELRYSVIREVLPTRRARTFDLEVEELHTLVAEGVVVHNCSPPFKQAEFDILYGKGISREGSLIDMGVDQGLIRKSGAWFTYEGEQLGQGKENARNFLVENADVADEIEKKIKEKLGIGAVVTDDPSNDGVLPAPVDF
Mtb betalactam = beta-lactam sensitization of Mtb H37Rv | 330,000 tested, 0.27% active | AID 434955 | inhibition, % at 25 µM | M. tuberculosis H37Rv growth with meropenem, percent inhibition; call rule not given here;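 note: growth measured after seven days incubation then overnight dye step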
BJeLR viability = kills HRASV12-expressing BJeLR cells; inhibition, % (concentration not given with the values); 300,000 tested, 0.17% active; BJeLR (HRASV12) viability, CellTiter-Glo ATP luminescence, 48 h; in the data active = inhibition above about 50%; inconclusive = no clear call, values can overlap the other calls
CCHF vOTU inh-1 = CCHFV vOTU protease inhibition; Pep-AMC fluorescence; inhibition, % at 11.5 µM; 370,000 tested, 0.55% active
CCHF vOTU inh-2 = CCHFV vOTU protease inhibition, confirmation. shares compounds with CCHF vOTU inh-1. Recombinant CCHFV vOTU, Pep-AMC fluorescence. inhibition, % at 11.5 µM. 1,900 tested, 17% active. AID 686976
Numbers stand for hits; i = inactive; ? = inconclusive; nt = not tested or not shown. Cut-off read from the data, not from the text of the source, unless noted: active = inhibition above about 30%; inactive = the rest.

SMILES	Mtb BioA inh	Y pestis TopoI	RecA intein inh	Mtb betalactam	BJeLR viability	CCHF vOTU inh-1	CCHF vOTU inh-2
C[C@@H]1CN([C@@H](C)CO)C(=O)c2cc(NC(=O)C3CCCCC3)ccc2O[C@@H]1CN(C)Cc1ccc(C(F)(F)F)cc1	i	nt	nt	nt	nt	nt	nt
COc1cccc(N(C(=O)c2cnccn2)C(C(=O)NC2CCCCC2)c2ccc(Cl)cc2)c1 (stereo unspecified)	i	i	i	i	i	i	nt
CCOC(=O)c1c(C)oc2c1cc(NS(=O)(=O)c1ccc(C(=O)O)cc1)c1ccccc12	i	i	i	i	i	45	i
CCCCCCCCN1C(=O)[C@@H](CC(=O)N2CCN(C(=O)c3ccco3)CC2)C[C@@]2(C(=O)OC)C1=C[C@H](C(C)C)O[C@@H]2C1CC1	nt	nt	nt	nt	nt	32	i
CC(=O)Nc1c([N+](=O)[O-])cc2c3c(cccc13)CC2	i	nt	nt	nt	nt	33	i
COc1ccc(C2=Nc3ccc(C)cc3C(c3ccccc3)N2CC(=O)NN)cc1 (stereo unspecified)	nt	i	i	i	i	i	nt
CCOc1cc(/C=C2/C(=N)N3C(=NC2=O)SN=C3S(C)(=O)=O)ccc1OC(=O)c1ccco1	i	i	i	i	i	nt	nt
O=C(Cc1ccccc1)N[C@H]1CC[C@@H](CC(=O)N2CCOCC2)O[C@H]1CO	i	nt	nt	nt	nt	nt	nt
COC1=C(N)C(=O)c2nc(C)ccc2C1=O	nt	i	nt	nt	nt	55	107
CCCCC[C@@H]1C=C(C(=O)O)[C@H](c2cccc(C)c2)N1S(=O)(=O)c1ccc(C)cc1	i	i	nt	i	nt	32	i
CS(=O)(=O)Nc1ccc2c(c1)[C@H]1C[C@@H](CC(=O)NCc3ccc(-c4ccccc4)cc3)O[C@H](CO)[C@H]1O2	i	nt	nt	nt	nt	nt	nt
COC(=O)CSc1nnc(CNc2ccc(OC)cc2)n1C	nt	i	i	i	i	39	i
O=[N+]([O-])c1ccccc1-c1ccc(C(=S)N2CCCC2)o1	i	i	i	i	i	30	39
CCOC(=O)[C@]12CCCC=C1N(CCc1ccc(OC)c(OC)c1)C(=O)[C@H](CC(=O)N1CCCC1)C2	nt	nt	nt	nt	nt	33	i
CNC[C@H]1Oc2ccc(NC(=O)CCC(F)(F)F)cc2CC(=O)N([C@@H](C)CO)C[C@H]1C	i	nt	nt	nt	nt	nt	nt
CN1CCN(S(=O)(=O)c2ccc(Sc3nnnn3-c3ccccc3)c([N+](=O)[O-])c2)CC1	nt	i	i	i	i	i	nt
Cc1ccc(NC(=O)c2cc(-c3ccccc3)nn2-c2ccccc2)cc1	i	i	i	i	i	i	nt
C[C@@H]1CN([C@H](C)CO)C(=O)CCCn2nncc2CO[C@H]1CN(C)C(=O)Nc1ccccc1F	i	nt	nt	nt	nt	nt	nt
COc1ccccc1CCn1cnc(-c2ccccc2F)c1CC(C)C	nt	nt	nt	nt	nt	45	i
COc1ccccc1-c1cnc2c(c1)C(=O)N([C@@H](C)CO)C[C@@H](C)[C@@H](CN(C)CC1CCOCC1)O2	i	nt	nt	nt	nt	nt	nt
C#CCNC(=O)C[C@@H]1C[C@@]2(C(=O)OCC)CCCC=C2N(CCCCCCCC)C1=O	nt	nt	nt	nt	nt	31	i
O=C(O)c1[nH]c2ccccc2c1C(c1cc(Br)ccc1O)c1c(C(=O)O)[nH]c2ccccc12	i	i	nt	i	i	35	i
CCCCOCCCNC(=O)C[C@H]1C[C@@]2(C(=O)OC)C(=C[C@H](C(C)(C)C)O[C@@H]2C)N(Cc2ccc(Cl)cc2Cl)C1=O	nt	nt	nt	nt	nt	39	i
C[C@H]1CN([C@@H](C)CO)S(=O)(=O)c2ccc(C#Cc3ccncc3)cc2O[C@H]1CN(C)C(=O)C1CCOCC1	i	nt	nt	nt	nt	nt	nt
Cc1ccc(S(=O)(=O)N(C)C[C@@H]2Oc3ccc(NC(=O)Cn4cnnn4)cc3C(=O)N([C@H](C)CO)C[C@@H]2C)cc1	i	nt	nt	nt	nt	nt	nt
SMILES	Mtb BioA inh	Y pestis TopoI	RecA intein inh	Mtb betalactam	BJeLR viability	CCHF vOTU inh-1	CCHF vOTU inh-2
COc1cc(C(=O)Nc2cc3c4c(c2)CC(=O)N4CCC3)cc(OC)c1OC	i	i	i	i	i	34	i
C[C@H]1CN([C@@H](C)CO)C(=O)c2ccccc2-c2ccccc2CO[C@H]1CN(C)C(=O)Cc1ccccc1	i	nt	nt	nt	nt	nt	nt
Cc1ccc(S(=O)(=O)Nc2cc(Cl)c(O)c3ncccc23)cc1	i	i	i	i	i	30	i
COc1nc(C)ccc1-c1noc(-c2cccnc2)n1	i	i	i	i	i	i	nt
Nc1ccc(C2=Nc3cccc4cccc(c34)N2)cc1	i	i	i	nt	i	i	nt
CCN=C1NC(c2ccc(F)cc2)C(C(=O)OC)=C(C)N1Cc1cccc(C(F)(F)F)c1 (stereo unspecified)	nt	nt	nt	nt	nt	36	i
Cc1ccc(-n2cccc2/C=C2/C(=N)N3C(=NC2=O)SN=C3S(C)(=O)=O)cc1Cl	i	i	nt	i	nt	52	i
CCN(CCO)c1ccc(N=Cc2c(O)n(C)c(=S)[nH]c2=O)cc1	i	i	i	i	i	32	i
CCCNC(=O)N(C)C[C@H]1Oc2ncc(-c3ccncc3)cc2C(=O)N([C@@H](C)CO)C[C@@H]1C	i	nt	nt	nt	nt	nt	nt
CCOC(=O)c1cc2c(ccn2C)n1Cc1ccccc1C	i	i	i	i	i	31	43
O=C1Cc2ccccc2C(=O)N1Cc1cccc(Cl)c1	i	i	i	i	i	64	54
CCOC(=O)c1cc2c(ccn2C)n1Cc1ccccc1Cl	nt	i	i	i	i	i	nt
CCOc1ccc(NC(=O)N(CCN2CCOCC2)Cc2ccc3c(c2)CCCN3CC)cc1	i	i	i	i	i	41	i
Cc1ccc(CN(C)C(=O)c2cccc(S(=O)(=O)N3CCN(Cc4ccccc4)CC3)c2)o1	i	i	i	i	i	i	nt
CCCCCCCCN1C(=O)[C@@H](CC(=O)NCCCOC)C[C@@]2(C(=O)OC)C1=C[C@H](C(C)(C)C)O[C@@H]2C	nt	nt	nt	nt	nt	36	i
C[C@@H]1CN([C@H](C)CO)C(=O)c2cc(NC(=O)Cc3cn(C)c4ccccc34)ccc2O[C@@H]1CN(C)C(=O)Nc1ccc(F)cc1	i	nt	nt	nt	nt	nt	nt
Cc1ccc(NC2=CC(=O)C(=O)c3ccccc32)c(C)c1	i	i	nt	i	nt	i	nt
Cc1cccc(C)c1-n1c(C)cc(/C=N\NC(=O)CC(=O)NC2CCCCC2)c1C	nt	i	i	i	i	31	i
COCCCN1C(=O)C(CC(=O)NCCN2CCOCC2)CC(C(=O)N2CCOCC2)=C1C (stereo unspecified)	nt	nt	nt	nt	nt	39	i
NC(=S)NNc1cccc2cccnc12	i	i	i	i	i	101	34
CN(CC(=O)Nc1ccc(F)cc1)C(=O)C1CCN(S(=O)(=O)c2ccc3c(c2)OCCO3)CC1	nt	i	i	i	i	34	i
O=C(C[C@@H]1CC[C@H](NS(=O)(=O)c2ccc(F)cc2)[C@H](CO)O1)NCc1ccncn1	i	nt	nt	nt	nt	nt	nt
CCCCCCCC/C=C\CCCCCCCC(=O)NCCc1ccc(O)c(O)c1	i	i	nt	i	nt	30	i
CCC1(CC)NC(=O)N(CC(=O)OC(C)C(=O)Nc2cc([N+](=O)[O-])ccc2OC)C1=O (stereo unspecified)	i	i	i	?	i	30	i
CCCOc1ccccc1OCC(=O)Nc1cc(Cl)ccc1-n1cncn1	i	i	i	i	i	32	i

Screens: PubChem BioAssay, several laboratories
